In PubChem BioAssay AID977607 (Broad Institute, 2014):
Hit rate of the full screen: of about 1,500 compounds, about 460 (31%) were called active. About 1% were inconclusive and are not listed.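 How the source made its calls: active means curve reaches 40% activation over neutral controls at an AC40 no higher than the top valid tested concentration; inconclusive means no clear call, values can overlap the other calls; inactive means signal moving opposite to the expected increase, and the rest.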 A selection follows. Measured potencies and affinities stand elsewhere.

Assay: GLuc-reported insulin release enhancers, glucose-stimulated beta cells – cell-based, INS-1E, Gaussia luciferase, luminescence, cherry-pick, set 2, dose response (AID 977607);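 further: 0% = median of the plate neutral control wells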
Conditions: INS-1E GLuc insulin secretion reporter, 2-3 h, hits give high values; at 35 µM, 100% = signal doubled over neutral wells unless noted

Q: With `CC(C)Cc1nc2n[nH]c(N)c2c2c1COC(C)(C)C2` as the compound, how does the max activation read?
A: 33.4% (inactive)

Q: With `CCCCOc1ccc(SCCCN2CCOCC2)cc1` as the compound, how does the max activation read?
A: -17.1% [at 11 µM, 100% = signal doubled over neutral wells] (inactive)

Q: For `CC(=O)Oc1ccccc1C(=O)OCCN=C1NS(=O)(=O)c2ccccc21`, which max activation is on record?
A: -19.1% [at 0.046 µM, 100% = signal doubled over neutral wells] (inactive)

Q: For `CCOC(=O)c1cc(-c2ccc(Cl)s2)nc2c1c(C)nn2C`, which max activation is on record?
A: 61.3% (inactive)

Q: With `N#Cc1cccnc1Nc1cccc(Cl)c1` as the compound, how does the max activation read?
A: 31.6% (inactive)

Q: Which max activation does the source give for `CCNC(=O)C1(C)CCCN1C(=O)c1cc(OC)c(OC)c(OC)c1` (stereo not drawn) here?
A: -19.1% [at 0.135 µM, 100% = signal doubled over neutral wells] (inactive)

Q: Which max activation does the source give for `O=C(Nc1cccc(Cl)c1)Nc1nc(-c2ccc(Cl)cc2)cs1` here?
A: -37.7% [at 11 µM, 100% = signal doubled over neutral wells] (inactive)

Q: With `CC(=O)Nc1ccc(Nc2nc(-c3c(C)nc4ccccn34)cs2)cc1` as the compound, how does the max activation read?
A: -20% [at 11 µM, 100% = signal doubled over neutral wells] (inactive)

Q: With `Cc1ccc(-c2cc(C(=O)Nc3nn[nH]n3)c3ccccc3n2)c(C)c1` as the compound, how does the max activation read?
A: -12.2% [at 1.2 µM, 100% = signal doubled over neutral wells] (inactive)

Q: With `Cc1ccc2c(c1)C=CC(C#N)N2C(=O)c1ccccc1` (stereo not drawn) as the compound, how does the max activation read?
A: 36.1% (inactive)

Q: Which max activation does the source give for `Cc1ccc(C(OCC(O)CNCc2ccc(F)cc2)c2ccccc2)cc1` (stereo not drawn) here?
A: 97.1% (inactive)

Q: For `O=C(COc1nncc2ccccc12)NCC(F)(F)F`, which max activation is on record?
A: 25.7% (inactive)

Q: With `CCOC(=O)CN1C(=O)[C@]2(OCCC=C[C@H]2C)c2ccccc21` as the compound, how does the max activation read?
A: 33.6% (inactive)

Q: With `C1CCN(CCCNC2C3CC4CC(C3)CC2C4)C1` (stereo not drawn) as the compound, how does the max activation read?
A: -11.8% [at 0.0016 µM, 100% = signal doubled over neutral wells] (inactive)

Q: Which max activation does the source give for `CCc1nc2c(nnn2Cc2ccc(F)cc2)c(=O)[nH]1` here?
A: -16% [at 0.42 µM, 100% = signal doubled over neutral wells] (inactive)

Q: With `COc1ccc(CC(=O)N2CCc3cc(OC)c(OC)cc3C2)cc1` as the compound, how does the max activation read?
A: 20% (inactive)

Q: For `COc1ccc(-c2cc(-c3ccco3)[nH]c(=O)c2C#N)cc1OC`, which max activation is on record?
A: -12.7% [at 3.8 µM, 100% = signal doubled over neutral wells] (inactive)

Q: With `O=C(Nc1ccc(NC(=O)c2cccs2)cc1)c1ccc(Br)o1` as the compound, how does the max activation read?
A: -18.3% [at 0.135 µM, 100% = signal doubled over neutral wells] (inactive)

Q: With `O=C(Nc1nnc(CCS(=O)(=O)c2ccc3ccccc3c2)s1)c1cccs1` as the compound, how does the max activation read?
A: -24% [at 0.015 µM, 100% = signal doubled over neutral wells] (inactive)

Q: For `CC1(C)N=C(c2ccccc2)C(c2ccccc2)=N1`, which max activation is on record?
A: 33.2% (inactive)

Q: With `CCOC(=O)c1cc(-c2ccncc2)nc2c1c(C)nn2-c1ccccn1` as the compound, how does the max activation read?
A: -16.4% [at 0.005 µM, 100% = signal doubled over neutral wells] (inactive)

Q: For `Cc1ccc(-n2cc(CNCCCn3ccnc3C)c(-c3ccc(F)cc3)n2)cc1`, which max activation is on record?
A: -12.6% [at 1.2 µM, 100% = signal doubled over neutral wells] (inactive)

Q: Which max activation does the source give for `CCOC(=O)Cn1nc(-c2ccccc2)c(-c2ccccc2)nc1=O` here?
A: -19.8% [at 0.005 µM, 100% = signal doubled over neutral wells] (inactive)

Q: Which max activation does the source give for `CCOc1ncccc1C(=O)OCC(=O)NCCc1ccc(S(N)(=O)=O)cc1` here?
A: -12.8% [at 0.046 µM, 100% = signal doubled over neutral wells] (inactive)

Q: Which max activation does the source give for `COc1ccc(S(=O)(=O)N(C)c2ccc(C(=O)N3CCCC3)cc2)cc1OC` here?
A: -12.8% [at 3.8 µM, 100% = signal doubled over neutral wells] (inactive)

Q: For `O=C(O)c1ccc(S(=O)(=O)N2CCC3(CC2)CC(=O)c2ccccc2O3)cc1`, which max activation is on record?
A: -16.3% [at 1.2 µM, 100% = signal doubled over neutral wells] (inactive)

Q: For `CCCN1C[C@@H](C)[C@@H](OC)CN(C)C(=O)c2ccc(NC(=O)c3cccc(F)c3)cc2OC[C@H]1C`, which max activation is on record?
A: -15.7% [at 0.005 µM, 100% = signal doubled over neutral wells] (inactive)

Q: With `O=C(Nc1cccc(Cl)c1)c1cnn2cccnc12` as the compound, how does the max activation read?
A: 29.7% (inactive)

Q: Which max activation does the source give for `CCc1nc2ccc(C(=O)NCCCN3CCCC3=O)cn2c1N(CCC(C)C)CCN(C)C` here?
A: -19.8% [at 0.42 µM, 100% = signal doubled over neutral wells] (inactive)

Q: Which max activation does the source give for `CC(=O)c1cccc(-c2csc3ncnc(Sc4nnnn4C)c23)c1` here?
A: -11.8% [at 0.005 µM, 100% = signal doubled over neutral wells] (inactive)

Q: With `CCN(CC)C(=O)C1(P(=O)(c2ccccc2)c2ccccc2)CCC1` as the compound, how does the max activation read?
A: -17.4% [at 0.42 µM, 100% = signal doubled over neutral wells] (inactive)

Q: For `O=C(c1ccco1)N(Cc1ccc(Cl)cc1)C1CCS(=O)(=O)C1` (stereo not drawn), which max activation is on record?
A: 17.8% (inactive)

Q: For `O=c1c(Cc2ccc(Cl)cc2Cl)c(O)ccn1CC(F)(F)F`, which max activation is on record?
A: 17.3% (inactive)

Q: With `CCn1nnnc1NCc1ccc(OCc2c(F)cccc2Cl)c(OC)c1` as the compound, how does the max activation read?
A: -22.7% [at 1.2 µM, 100% = signal doubled over neutral wells] (inactive)

Q: For `COc1ccc(CNC(=O)C2Cc3c(-c4ccccc4)ccnc3O2)cc1OC` (stereo not drawn), which max activation is on record?
A: -21.6% [at 11 µM, 100% = signal doubled over neutral wells] (inactive)

Q: Which max activation does the source give for `C/C(Cl)=C\Cn1c(N2CCCC2)nc2c1c(=O)n(C)c(=O)n2C` here?
A: -30.4% [at 1.2 µM, 100% = signal doubled over neutral wells] (inactive)

Q: With `CCNc1nc(NCC)nc(N(C#N)C(C)C)n1` as the compound, how does the max activation read?
A: 28.6% [at 11 µM, 100% = signal doubled over neutral wells] (inactive)

Q: With `Cc1nc2ccccc2c2nc(NC(=O)C(F)(F)F)nn12` as the compound, how does the max activation read?
A: -15.5% [at 11 µM, 100% = signal doubled over neutral wells] (inactive)

Q: Which max activation does the source give for `CC(C)Oc1ccc(Br)cc1C(=O)N/N=C/c1c[nH]c2ccccc12` here?
A: -45.1% (inactive)

Q: For `CN(C)c1ccc(/C=N/NC(=O)c2ccccc2Cl)cc1`, which max activation is on record?
A: -9.59% [at 0.046 µM, 100% = signal doubled over neutral wells] (inactive)

Q: With `NC(=O)c1ncn([C@@H]2O[C@H](C(=O)N[C@H](Cc3ccccc3)C(=O)O)[C@@H](O)[C@H]2O)n1` as the compound, how does the max activation read?
A: -32.5% (inactive)

Q: Which max activation does the source give for `COc1ccc(N2CCN(C(c3cccs3)C(C)NC(=O)C(=O)N3CCOCC3)CC2)cc1` (stereo not drawn) here?
A: -16.6% [at 3.8 µM, 100% = signal doubled over neutral wells] (inactive)

Q: Which max activation does the source give for `Cc1ccc(CC2S/C(=N/c3ccccn3)NC2=O)cc1` (stereo not drawn) here?
A: -16.1% [at 0.42 µM, 100% = signal doubled over neutral wells] (inactive)

Q: For `Cc1ccc(NC(=O)CC2S/C(=N/N=C/c3c[nH]c4ccccc34)NC2=O)cc1` (stereo not drawn), which max activation is on record?
A: 19.8% [at 3.8 µM, 100% = signal doubled over neutral wells] (inactive)

Q: Which max activation does the source give for `CCOC(=O)N1CCN(S(=O)(=O)N2CCCC(C(=O)NCc3cc(OC)ccc3OC)C2)CC1` (stereo not drawn) here?
A: -20.8% [at 1.2 µM, 100% = signal doubled over neutral wells] (inactive)

Q: Which max activation does the source give for `CCOC(=O)c1c(NC(=O)c2ccoc2C)sc(C(=O)N(C)C)c1C` here?
A: 12.6% (inactive)

Q: With `CC(=O)Nc1sc(C)c(C)c1C(=O)OCC(=O)Nc1cc(S(C)(=O)=O)ccc1Cl` as the compound, how does the max activation read?
A: -22.2% (inactive)

Q: For `O=c1[nH]c(CN2CCN(c3ccc(O)cc3)CC2)nc2scc(-c3ccc(Cl)cc3)c12`, which max activation is on record?
A: -25.6% (inactive)

Q: With `CCOc1ccc(C(C)=O)cc1COC(=O)CN1C(=O)NC2(CCCC2)C1=O` as the compound, how does the max activation read?
A: -28.5% [at 0.005 µM, 100% = signal doubled over neutral wells] (inactive)

Q: Which max activation does the source give for `COc1ccc2ccc(=O)oc2c1CC=C(C)C` here?
A: -13.3% [at 0.015 µM, 100% = signal doubled over neutral wells] (inactive)

Q: With `CCOC(=O)Cn1c(=O)n(Cc2ccc(OC)cc2)c(=O)c2cccnc21` as the compound, how does the max activation read?
A: -22.7% [at 0.005 µM, 100% = signal doubled over neutral wells] (inactive)

Q: With `COc1ccc(CNC(=O)COC(=O)c2cc(C)nc3ccccc23)cc1` as the compound, how does the max activation read?
A: 16.2% (inactive)

Q: Which max activation does the source give for `CCOC(=O)c1c(C)[nH]c(C(C)=NNC(=O)c2cccs2)c1C` here?
A: -42% [at 11 µM, 100% = signal doubled over neutral wells] (inactive)

Q: With `CCOC(=O)c1oc2ccccc2c1NC(=O)c1ccco1` as the compound, how does the max activation read?
A: -17.8% [at 0.135 µM, 100% = signal doubled over neutral wells] (inactive)

Q: With `CNC(=O)C(=O)NCC1OCCCN1S(=O)(=O)c1ccc(F)cc1C` (stereo not drawn) as the compound, how does the max activation read?
A: -17.8% [at 0.005 µM, 100% = signal doubled over neutral wells] (inactive)

Q: For `CC(C)NC(=O)C1(C)CCN1Cc1cccc(C#N)c1` (stereo not drawn), which max activation is on record?
A: -13.6% [at 0.0016 µM, 100% = signal doubled over neutral wells] (inactive)

Q: Which max activation does the source give for `Cc1cccc(C(=O)NC(=S)NNC(=O)COc2c(C)cccc2C)c1` here?
A: -26.2% [at 11 µM, 100% = signal doubled over neutral wells] (inactive)

Q: For `COc1ccc(-c2cccc(C(=O)Nc3ccc(C)cc3)c2)cc1`, which max activation is on record?
A: 26.8% (inactive)
